The record followed here is the supplement of paper PMC9877034.

SMILES strings stand for the structures. Where a name gives a salt, the structure may show the parent alone. In all, about 1,000 compounds were measured (“cFRET/donor change relative to DMSO, normalised to beta-lapachone positive control (supercomplex I-IV assembly)”: median about 0.18, lowest 2% from about -1 on). The entries come from a sample that favours the lowest values as a whole.

In this assay the test system is C2C12 (NDUFB8-AcGFP / COX8A-DsRed-Monomer FRET reporter). The assay is described as follows: cFRET/donor change relative to DMSO, normalised to beta-lapachone positive control (supercomplex I-IV assembly) (fraction of beta-lapachone effect); higher = more respiratory supercomplex assembly. The note with it: 40 µM; 24 h. The procedure: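 Cells were treated with 40 uM compound for 24 h and imaged on an IN Cell Analyzer 6000. Corrected FRET was divided by donor signal (cFRET/donor) and measured in two replicate experiments. The score is (mean cFRET/donor of compound - mean DMSO) / (mean beta-lapachone 40 uM - mean DMSO). Compounds flagged for prominent cell death, abnormal morphology or decreased cell number were excluded.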
`CCOc1nc2cccc(C(=O)OC(C)OC(=O)OC3CCCCC3)c2n1Cc1ccc(-c2ccccc2-c2nn[nH]n2)cc1` (configuration not stated) [Candesartan cilexetil] returned a cFRET/donor change of 0.942. The result for `C=C1C[C@@]23CC[C@H]4[C@@](C)(CCC[C@@]4(C)C(=O)O[C@@H]4O[C@H](CO)[C@@H](O)[C@H](O)[C@H]4O)[C@@H]2CC[C@]1(O[C@@H]1O[C@H](CO)[C@@H](O)[C@H](O)[C@H]1O[C@@H]1O[C@H](CO)[C@@H](O)[C@H](O)[C@H]1O)C3` [Stevioside] reads 0.0782; that for `NS(=O)(=O)C#Cc1ccccc1` [Pifithrin-mu], 0.551. `C[C@]12C=CC(=O)C=C1CC[C@@H]1C2=CC[C@]2(C)[C@@H](C(=O)CN3CCN(c4cc(N5CCCC5)nc(N5CCCC5)n4)CC3)CC[C@@H]12` gave a cFRET/donor change of -1.85.

With `C[C@@H](O)[C@H]1C(=O)N2C(C(=O)O)=C(SCCNC=N)C[C@H]12` [Imipenem monohydrate], the cFRET/donor change was 0.461. Compound `N[C@H](C(=O)O)[C@H](O)c1ccc(O)c(O)c1` registered a cFRET/donor change of 0.419. Compound `CC(C)(C)c1cc(/C=C(\C#N)C(N)=S)cc(C(C)(C)C)c1O` [Tyrphostin AG 879] displayed a cFRET/donor change of -2.01.

In the case of `C[C@]12CC[C@@H]3c4ccc(O)cc4C[C@@H](CCCCCCCCC[S+]([O-])CCCC(F)(F)C(F)(F)F)[C@H]3[C@@H]1CC[C@@H]2O` (some centres not stated) [Fulvestrant], the cFRET/donor change was 0.0846. For the compound `CC(C)NCC(O)c1ccc(O)c(O)c1` (single isomer, unassigned; (-)) [(-)-Isoproterenol hydrochloride], the cFRET/donor change was 0.53. For `CNS(=O)(=O)CCc1ccc2[nH]cc(C3CCN(C)CC3)c2c1` [Naratriptan hydrochloride], the cFRET/donor change came out at 0.347. For `CN1CCN(CCCN2c3ccccc3Sc3ccc(C(F)(F)F)cc32)CC1` [Trifluoperazine dihydrochloride], the cFRET/donor change was 0.794. To `CCN(CC)CCOc1ccc(Nc2ncc3cc(-c4c(Cl)cccc4Cl)c(=O)n(C)c3n2)cc1` belongs -5.45. The result for `Nc1ccc(CCNc2ncnc3c2ncn3C2OC(CO)C(O)C2O)cc1` (configuration not stated) [N6-2-(4-Aminophenyl)ethyladenosine] reads 0.338; that for `Cc1ccc(O)c(N=Nc2ccccc2)n1`, 0.375; that for `COc1cc(NS(C)(=O)=O)ccc1Nc1c2ccccc2nc2ccccc12` [Amsacrine hydrochloride], 0.257. `C[C@H](c1ccc(F)cc1CCCC(=O)O)N(c1cc(F)ccc1F)S(=O)(=O)c1ccc(Cl)cc1` displayed a cFRET/donor change of 0.476. Regarding `Cc1cc(C)c(/C=C2\C(=O)Nc3ccccc32)[nH]1`, the cFRET/donor change is -2.59.

The compound `COc1cc(Nc2c(C#N)cnc3cc(OCCCN4CCN(C)CC4)c(OC)cc23)c(Cl)cc1Cl` [Bosutinib] came in with a cFRET/donor change of 0.241. Take `N[C@H](C(=O)O)[C@H](Cc1ccccc1)C(=O)O` [L-Beta-threo-benzyl-aspartate]: the cFRET/donor change worked out at -0.122. Take `CC(NCCc1ccc(O)cc1)C(O)c1ccc(O)cc1` (configuration not stated) [Ritodrine hydrochloride]: the cFRET/donor change is -0.0849. To `O=C(Nc1ccccc1C(=O)NC1CCCCNC1=O)c1cc2ccccc2s1` (configuration not stated) belongs 0.384; to `Nc1cc2c(ncn2CCOCP(=O)(O)O)c(=O)[nH]1` [PMEG hydrate], 0.0365.

In the case of `NCCS(=O)(=O)O` [Taurine], the cFRET/donor change was -0.02. In the case of `O=c1cc(-c2ccc(O)cc2)oc2cc(O)cc(O)c12` [Apigenin], the cFRET/donor change was -1.74. On to `N=C(N)NCCCCN` [Agmatine sulfate], for which the cFRET/donor change was found to be 0.125. `NC(N)=NC(=O)c1nc(Cl)c(N2CCCCCC2)nc1N` [5-(N,N-hexamethylene)amiloride]: the cFRET/donor change came to 0.351. `CN(C)C[C@H](O)Cn1c2ccc(Br)cc2c2cc(Br)ccc21` (racemic) [Wiskostatin] came in with a cFRET/donor change of 0.951. Compound `Cc1cccc(C)c1NC(=O)C(C)N` (stereo not drawn) [Tocainide hydrochloride] displayed a cFRET/donor change of 0.415. To `COc1cc2ncnc(Nc3cccc(Cl)c3)c2cc1OC` [Tyrphostin AG 1478] belongs 0.19. The compound `Cc1cn([C@H]2C[C@H](N=[N+]=[N-])[C@@H](CO)O2)c(=O)[nH]c1=O` [3'-Azido-3'-deoxythymidine] gave a cFRET/donor change of -0.184. Regarding `COc1cc2nc(N3CCCN(C)CC3)nc(NC3CCN(Cc4ccccc4)CC3)c2cc1OC`, the cFRET/donor change was 0.186. Turning to `CCCC(CCC)C(=O)O[C@H]1C[C@H]2CC[C@@H](C1)[N+]2(C)C` [Anisotropine methyl bromide], the cFRET/donor change was 0.0542. In turn, `Cn1c(=O)c2[nH]c(-c3ccc(S(=O)(=O)O)cc3)nc2n(C)c1=O` [8-(p-Sulfophenyl)theophylline] registered a cFRET/donor change of 0.086.

Take `CCCCCCCCCCCCCCC[C@H](O)[C@H](N)CO` (racemic) [DL-erythro-Dihydrosphingosine]: the cFRET/donor change came out at 0.48. Turning to `O=c1cc(-c2ccccc2)[nH]c2nc(Cl)ccc12` [7-Chloro-4-hydroxy-2-phenyl-1,8-naphthyridine], the cFRET/donor change is -1.98. With `Nc1ncnc2c1ncn2[C@@H]1O[C@H](COP(=O)(O)OP(=O)(O)OP(=O)(O)OP(=O)(O)OC[C@@H]2O[C@H](n3cnc4c(N)ncnc43)C(O)[C@@H]2O)[C@H](O)C1O` (stereo partly drawn) [P1,P4-Di(adenosine-5')tetraphosphate triammonium], the cFRET/donor change is 0.0746. The result for `O=C(Nc1cccnc1)N1CCC(Cc2cccc(Oc3ccc(C(F)(F)F)cn3)c2)CC1` [PF 3845 hydrate] reads 0.494; that for `O=C(NOC[C@H](O)CO)c1ccc(F)c(F)c1Nc1ccc(I)cc1F`, 0.21; that for `CN1[C@@H]2CC[C@H]1CC(OC(=O)c1c[nH]c3ccccc13)C2` (some centres not stated) [3-Tropanyl-indole-3-carboxylate hydrochloride], 0.435. The result for `COc1ccc(-c2cc(=O)c3c(O)c(OC)c(OC)cc3o2)cc1O` [Eupatorin] reads 0.395; that for `Cc1cn(C2C=CC(CO)O2)c(=O)[nH]c1=O` (configuration not stated) [2',3'-didehydro-3'-deoxythymidine], 0.515.

Turning to `O=C1c2c(O)ccc(O)c2C(=O)c2c(NCCNCCO)ccc(NCCNCCO)c21` [Mitoxantrone], the cFRET/donor change is 0.111.
